The list is not random: actives were taken first. Their share in the collection is about 19%.
HT1080NT lethal: qHTS for induction of synthetic lethality in tumor cells producing 2HG: qHTS for the HT-1080-NT fibrosarcoma cell line | Potency, µM (doses to about 46.1 µM), without a hit: at the top dose activity, negative = less viability, most hits filed as cytotoxic | HT-1080-NT fibrosarcoma viability, CellTiter-Glo ATP luminescence, 48 h | 1.6% of 360,000 active;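 also: NT is the 2HG producing partner of a matched IDH1 knockdown line; 0% = DMSO-treated cells and -100% = media-only wells without cells; nearly all actives have a fitted effect of over 55% in size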
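Toxicity toward the 2HG-producing NT line was scored as %Activity, normalised to DMSO and no-cell wells, from CellTiter-Glo luminescence after 48 hours' treatment.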
DT40 TDP1 no CPT: qHTS for Inhibitors of human tyrosyl-DNA phosphodiesterase 1 (TDP1): qHTS in cells in absence of CPT. DT40 Tdp1-/- hTDP1 cells, no CPT, ATP luminescence, 48 h. Potency, µM (series often up to 46.2 µM), for the others: top-dose activity change, negative = growth inhibition, usual class: inhibitors. 15% of 420,000 active; also: nearly all actives have a fitted effect of over 55% in size
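Camptothecin absent (DMSO only). Human TDP1-complemented DT40 knockout cells, 400 cells/well, 37 °C for minimum 48 hr; ATP measured via CellTiter-Glo, 30 min dark incubation, luminescence.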
HT1080 IDH1KD tx: qHTS for induction of synthetic lethality in tumor cells producing 2HG: qHTS for the HT-1080-IDH1KD cell line; Potency, µM (titrated, usually from 46.1 µM), for inactives: at the top dose activity, negative = toxicity, actives largely listed as cytotoxic; HT-1080 IDH1 knockdown viability, ATP luminescence, 48 h; AID 686971, 2013; 2% of 360,000 active;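 also: 0% = DMSO wells and -100% = cell-free medium wells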
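Assay cells: HT-1080 with IDH1 knockdown, 750 per well, RPMI/5% FBS. Exposure: 48 h at 37 °C following 2 h pre-incubation. Read: CellTiter-Glo luminescence; fitted concentration-response, curve class assigned.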
TDP1 cell CPT: qHTS for Inhibitors of human tyrosyl-DNA phosphodiesterase 1 (TDP1): qHTS in cells in presence of CPT; chicken DT40 Tdp1-/-;hTDP1 cells + 20 nM CPT, ATP luminescence, 48 h; Potency, µM (series often up to 46.2 µM), for the others: at the top dose activity change, negative = growth inhibition, actives largely listed as inhibitors; 12% of 420,000 active; AID 686979, 2013; also: nearly all actives have a fitted effect of over 55% in size
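Cell growth measured by CellTiter-Glo luminescence after a minimum 48 h, 37 C compound exposure with 20 nM CPT in Tdp1-knockout DT40 cells stably expressing hTDP1, seeded 400/well; qHTS titration format.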
KB-3-1 tox: qHTS assay for MDR1-selective chemotherapeutics: Primary screen using the parental adenocarcinoma cell KB-3-1 | Potency, µM (series often up to 46.1 µM), usual class: cytotoxic | 1.4% of 400,000 active | KB-3-1 viability, CellTiter-Glo ATP luminescence, 72 h; also: nearly all actives have a fitted effect of over 60% in size
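KB-3-1 cells, DMEM (no phenol red) + 10% FBS; compound by pin transfer, 72 h, 37 °C. Readout: CellTiter-Glo luminescence after 10 min. Data normalized, curve-fitted.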
KB-V1 MDR tox: qHTS assay for MDR1-selective chemotherapeutics: Primary screen using the drug-selected MDR subline cells KB-V1; KB-V1 MDR cells viability, CellTiter-Glo, 72 h; Potency, µM (highest dose often 46.1 µM), hits mostly cytotoxic; 3.4% of 400,000 active; AID 1347076, 2019; also: nearly all actives have a fitted effect of over 60% in size
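Following 72 h at 37 degrees C with compound, KB-V1 cell viability was read by CellTiter-Glo luminescence, medium being phenol-red-free DMEM plus 10% FBS; concentration-response parameters came from normalized, curve-fitted qHTS data.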
Active calls of the source: *; i = inactive; ? = inconclusive; nt = not tested or not shown. Calls follow the shape of the dose curve; as a rule, active = well fitted curve in the direction sought with a large enough effect; inconclusive = small, poorly fitted or top-dose-only effect, or another doubt; inactive = no such curve, though single readings can be large; an effect the other way counts as inactive or inconclusive. Unless noted, % is scaled to controls: 0 for no effect and ±100 for the full control effect; potency is read from the fitted curve at half-maximal effect.

SMILES | HT1080NT lethal | DT40 TDP1 no CPT | HT1080 IDH1KD tx | TDP1 cell CPT | KB-3-1 tox | KB-V1 MDR tox
CC1(c2cc([N+](=O)[O-])cc([N+](=O)[O-])c2)CC(C)(C)N(C(=O)c2ccccc2)c2ccccc21 (configuration not stated) | 11.6% | 16.4µM* | 0.2% | 23.1µM* | i | i
COc1ccc(S(=O)(=O)N2Cc3ccccc3CC2C(=O)Nc2cccc(C)c2)cc1OC (configuration not stated) | nt | 9.2µM* | nt | ? | i | i
O=C(c1ccc2c(c1)N(Cc1ccccc1)C(=O)c1ccccc1S2)N1CCCC1 | 9.3% | 9.2µM* | 1.7% | 16.4µM* | i | 2.31µM*
COc1ccc(-c2cc(C(F)(F)F)n3nc(C(=O)OC(C)C)cc3n2)cc1 | nt | 16.4µM* | nt | 23.1µM* | i | i
CCN(Cc1nc2cc(Cl)ccc2c(=O)[nH]1)C(=O)c1ccc(C)c(NC(=O)c2ccco2)c1 | -7.5% | 2.0% | 2.0% | -1.4% | i | ?
N#CC1=C(N)Oc2c(ccc3cccnc23)C1c1ccccc1 (configuration not stated) | ? | 4.11µM* | ? | 5.17µM* | 5.17µM* | i
COC(=O)C1=CN(c2ccc(OC)cc2)C(N)=C(C#N)C1c1ccc(OC)cc1 (configuration not stated) | -17.2% | ? | -15.2% | 10.3µM* | i | i
CCn1nnnc1SCC(=O)c1cccc(OC)c1 | 2.5% | ? | 5.1% | ? | i | i
CCCCNC(=O)c1nn2c(C(F)(F)F)cc(-c3ccccc3)nc2c1Br | 19.1% | 20.6µM* | 6.4% | ? | i | i
CCOc1ccc(N/C(SCc2cccc([N+](=O)[O-])c2)=C(/C#N)C(N)=O)cc1 | -20.1% | 20.6µM* | ? | ? | i | i
CC(Sc1nnnn1-c1ccccc1)C(=O)NC1CCCC1 (configuration not stated) | 6.7% | -12.0% | 6.9% | -6.4% | i | 13µM*
C=CCNc1ccccc1S(=O)(=O)NCc1ccccc1 | -4.1% | -13.1% | -2.4% | ? | i | i
Cc1ccc(SCC(=O)OCC(=O)N(C)CC(=O)Nc2ccccc2Cl)cc1C | 8.6% | 12.2% | 26.7% | -0.6% | i | i
CC(C)(C)C1CCc2c(sc(NC(=O)c3noc4c3CCCC4)c2C#N)C1 (configuration not stated) | nt | -6.3% | nt | -21.7% | i | ?
CN1C[C@@H]2C(c3ccc(C(F)(F)F)cc3)C3(c4ccc(C#N)cc4)CC2(C3)[C@H]1c1ccccc1 (some centres not stated) | -0.6% | 23.1µM* | -3.4% | 10.3µM* | i | i
O=C1NC(c2ccncc2)Nc2ccccc21 (configuration not stated) | -0.1% | -1.1% | -2.9% | -9.6% | i | i
N#Cc1c(-c2ccc(Cl)cc2)cc(-c2ccccc2)nc1SCC(=O)O | -13.3% | ? | -0.1% | 18.4µM* | i | i
Nc1ccc(O)c(-c2nc3ccccc3s2)c1 | -8.4% | 16.4µM* | -1.5% | 13µM* | i | i

Bioassay records deposited in PubChem by National Center for Advancing Translational Sciences (NCATS).
